AmpC nodet inh – inhibitors of E. coli AmpC beta-lactamase without detergent; P00811; AmpC nitrocefin hydrolysis, absorbance 480 nm, no detergent; Potency, µM (series often up to 28.7 µM), for the others: top-dose activity change, negative = inhibition; 71,000 tested, 1.8% active; also: % of control where 0% means no effect
Target sequence (P00811 whole entry, looked up): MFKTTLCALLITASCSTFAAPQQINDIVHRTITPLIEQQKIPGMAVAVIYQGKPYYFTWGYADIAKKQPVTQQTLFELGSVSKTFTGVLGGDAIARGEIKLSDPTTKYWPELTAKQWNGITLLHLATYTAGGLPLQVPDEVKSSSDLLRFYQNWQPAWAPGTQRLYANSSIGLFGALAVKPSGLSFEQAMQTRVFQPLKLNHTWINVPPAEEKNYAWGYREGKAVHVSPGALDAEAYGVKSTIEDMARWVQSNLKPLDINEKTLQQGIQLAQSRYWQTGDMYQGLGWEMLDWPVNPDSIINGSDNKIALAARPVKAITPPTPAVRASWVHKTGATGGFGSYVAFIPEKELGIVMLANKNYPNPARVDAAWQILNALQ
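AmpC, 20 mM phosphate pH 7.0; 15 min cpd preinc, RT; start with nitrocefin (800 uM stock); A480 kinetic read, 20 s intervals, 4 min. No-enzyme wells = negative control.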
AmpC inh det – blocks E. coli AmpC beta-lactamase in presence of detergent. P00811. purified AmpC, nitrocefin hydrolysis with detergent. Potency, µM (top dose mostly 28.7 µM), without a hit: at the top dose activity change, negative = inhibition. 71,000 tested, 0.09% active. AID 584; active = well fitted curve in the direction sought with a large enough effect; inconclusive = small, poorly fitted or top-dose-only effect; also: % is scaled to controls: 0 for no effect and ±100 for the full control effect
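E. coli AmpC (5.3 nM) in 20 mM phosphate pH 7.0 with 0.01% Triton X-100, preincubated 15 min RT with compound; nitrocefin (2 uL of 800 uM stock) hydrolysis followed by 480 nm absorbance every 20 s over 4 min.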
SmPrx2 inh – Schistosoma mansoni Prx2 inhibition; S. mansoni Prx2 activity coupled to TGR/GSH (TGR is thioredoxin glutathione reductase), NADPH fluorescence loss, qHTS; Potency, µM; 65,000 tested, 0.07% active
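Prx2 inhibition was measured as reduced NADPH consumption when electrons flowed from NADPH through TGR and glutathione to Prx2 and H2O2. Plates were read kinetically over 8 min; enzyme reagents were held at 4 deg C during dispensing.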
LT uptake inh – inhibitors of anthrax lethal toxin internalization | AID 912 | Potency, µM (series often up to 40 µM), for the others: at the highest dose activity change, negative = inhibition, hits mostly inhibitors | Cells, anthrax lethal toxin internalization, FRET ratio (460/530) | 70,000 tested, 0.67% active; also: % is scaled to controls: 0 for no effect and ±100 for the full control effect; nearly all actives have a fitted effect of over 50% in size
* marks the source's active call; other numbers are inactive results; u = inconclusive; x = no result shown; [ ] = remark or other dose. Only some compounds are listed: those with a hit (about 2.4% of all), similar ones and a draw of the others. Unless noted, calls follow the shape of the full dose curve. Potency is read from the fitted curve at half-maximal effect.

SMILES | AmpC nodet inh | AmpC inh det | SmPrx2 inh | LT uptake inh
COc1ccc(S(=O)(=O)Cc2ccc(C(=O)NCCc3ccc(S(N)(=O)=O)cc3)o2)cc1 | -4% | 11% | >57 | -11%
Cc1noc(C)c1S(=O)(=O)N(CC(=O)NCc1ccc2c(c1)OCO2)c1ccc(C(C)C)cc1 | -9% | 6% | >57 | 5µM*
CC1(C(=O)NCCCNc2ncc(C(F)(F)F)cc2Cl)C=CC2(CCCCC2)N1C(=O)c1ccccc1 (stereo not drawn) | 8% | 11% | x | 25µM*
CN(CCc1ccc(Cl)c(Cl)c1)CCN1CCCCCC1 | 28% | -4% | >57 | u
Nc1nc2n(n1)C(c1cccc(Br)c1)CC(c1ccc(F)cc1)N2 (stereo not drawn) | 42% | 12% | >57 | 6%
CCC(C)NC(=O)CCC(=O)Nc1ccc2nc(N3CCOCC3)cc(C)c2c1 (stereo not drawn) | 31% | -4% | >57 | 6%
O=C(Nc1ncc(Br)s1)C(Cc1ccccc1)n1cccc1 (stereo not drawn) | 13µM* | 3% | >57 | u
O=C(COC(=O)c1ccc(Br)o1)Nc1nc2ccccc2s1 | 5µM* | 1% | x | 0%
COc1ccccc1OCc1nnc(SCC(=O)c2cc(Cl)ccc2OC)o1 | 35% | 0% | >57 | 13µM*
Brc1ccccc1Cn1c(-c2cncs2)nc2ccccc21 | 58% | 12% | >57 | 10µM*
COc1ccc2[nH]cc(CCNc3ccnc(-c4ccoc4)n3)c2c1 | -23% | 10% | >57 | u
CCS(=O)(=O)Nc1ccc2c(c1)N(C(C)=O)c1ccccc1CC2 | 21% | -1% | >57 | u
CCC(C)NC(=O)c1cn(CC)c2ccc(S(=O)(=O)N(C)C)cc2c1=O (stereo not drawn) | 86% | 8% | >57 | 5%
CC(C)OCCCNC(=O)Cn1ncc2c(=O)oc3ccccc3c21 | 1% | -4% | >57 | 5%
COc1ccc(C2CC(c3cccc(OC)c3)n3nc(N)nc3N2)cc1 (stereo not drawn) | 4µM*[single pt active] | 9% | >57 | -5%
Cc1c(NC(=O)C(C)N2C(=O)C3C4C=CC(C4)C3C2=O)c(=O)n(-c2ccccc2)n1C (stereo not drawn) | -8% | 8% | >57 | 3%
CN(C(=O)c1ccc2c(=O)n3c(nc2c1)CCCCC3)c1ccccc1 | 40% | 0% | >57 | 13%
COc1ccc(CNC(=O)c2cc(-c3ccc(OC)c(OC)c3)on2)cc1 | 25% | -2% | >57 | 5%
Cc1cc(C)c2c(=O)n(CC(=O)N3CCC(N4CCCCC4)CC3)sc2n1 | 19% | 8% | >57 | 3.2µM*
O=C(Cn1ncc2c(=O)oc3ccccc3c21)NCC1CCCO1 (stereo not drawn) | 4µM*[single pt active] | 17% | >57 | -10%
Cc1sc(NC(=O)c2ccco2)nc1-c1ccc2c(c1)CC(C)N2C(=O)C1CC1 (stereo not drawn) | 78% | -4% | >57 | 10µM*
O=C1CCC[C@H]2OC12[C@@H](O)CCc1ccccc1 (stereo partly drawn) | x | x | x | 3%[1.6 µM]
CC(=O)C1=C(C)NC(SCC(=O)c2ccc(Cl)c(Cl)c2)=C(C#N)C1c1ccco1 (stereo not drawn) | -4% | 6% | x | u
O=C(Cn1nc(Cc2cccnc2)c2ccccc2c1=O)Nc1ccc2c(c1)OCO2 | 4µM*[single pt active] | 14% | >57 | -17%
c1csc(CNc2nc(-c3ccoc3)nc3ccccc23)c1 | -16% | 11% | >57 | u
SMILES | AmpC nodet inh | AmpC inh det | SmPrx2 inh | LT uptake inh
CCC(C)NC(=O)CC1Oc2ccc(C)cc2NC1=O (stereo not drawn) | 4µM*[single pt active] | 13% | >57 | -3%
O=C(COc1ccc2ccccc2c1Br)N1CCN(c2ccccn2)CC1 | 64% | 0% | >57 | 13µM*
Cc1ccc2c(c1)NC(=O)C(CC(=O)O)O2 (stereo not drawn) | 2% | 10% | >57 | -2%
CCOc1cccc(-c2nnc3sc(COc4ccc(Cl)cc4)nn23)c1 | 7.9µM* | -1% | >57 | -3%
CC(C)[C@H](CO)Nc1nc(Nc2cccc(Cl)c2)c2ncn(C(C)C)c2n1 | 107% | 13% | >57 | 13µM*
CC(=O)Oc1ccc2cc(-c3nc4ccccc4n3C)c(=O)oc2c1 | 24% | 4% | 18* | u
CC1=C(C(=O)OC(C)C)C(c2ccncc2)n2ncnc2N1 (stereo not drawn) | -1% | -3% | >57 | u
FC(F)(F)c1cc(CO[C@@H]2CCCN[C@H]2c2ccccc2)cc(C(F)(F)F)c1 | 31% | -1% | >57 | 13%
